In PubChem BioAssay (NCI):
Compounds without any hit were thinned out: in the full panel of roughly 83,000, 20% have a hit.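 A percent growth of 40 corresponds to 60% growth inhibition; 0 means no net growth; -100 means all cells died. Active threshold: below 10.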 A number with no mark means an inactive call. The source made the active and inactive calls.

Tests used:
Test in all cases: NCI-60 one-dose screen, 48 h (100 = growth as untreated, 0 = no growth, -100 = all killed)
Details in all cases: 10 µM unless noted
[1] = test system: SK-MEL-2 melanoma
[2] = test system: SN12C renal
[3] = test system: UO-31 renal
[4] = test system: TK-10 renal
[5] = test system: ACHN renal
[6] = test system: CAKI-1 renal
[7] = test system: A498 renal
[8] = test system: CCRF-CEM leukemia
[9] = test system: MOLT-4 leukemia
[10] = test system: RPMI-8226 leukemia
[11] = test system: OVCAR-8 ovarian
[12] = test system: OVCAR-5 ovarian
[13] = test system: OVCAR-4 ovarian
[14] = test system: SK-OV-3 ovarian
[15] = test system: IGROV1 ovarian
[16] = test system: OVCAR-3 ovarian
[17] = test system: HS 578T breast
[18] = test system: NCI/ADR-RES ovarian
[19] = test system: SR leukemia
[20] = test system: EKVX NSCLC

| Compound | growth [1] | growth [2] | growth [3] | growth [4] | growth [5] | growth [6] | growth [7] | growth [8] | growth [9] | growth [10] | growth [11] | growth [12] | growth [13] | growth [14] | growth [15] | growth [16] | growth [17] | growth [18] | growth [19] | growth [20] [%] |
| --- | --- | --- | --- | --- | --- | --- | --- | --- | --- | --- | --- | --- | --- | --- | --- | --- | --- | --- | --- | --- |
| Cc1nc2cnc(N)c(C#Cc3cncc(C(=O)Nc4ccc(CN5CCN(C)CC5)c(C(F)(F)F)c4)c3)c2nc1C | -33.9% (active) | 9.49% (active) | 2.11% (active) | 4.77% (active) | 0.0511% (active) | -36.4% (active) | -81% (active) | 13.7% | 8.72% (active) | -23% (active) | 10.4% | 8.89% (active) | -10.9% (active) | 8.06% (active) | -10.4% (active) | 8.72% (active) | -20.2% (active) | 36.1% | – | – |
| CCOC(=O)c1cn2ncnc(Oc3ccc(NC(=O)NCCN(C)C)c(Cl)c3)c2c1C | 112% | 63.9% | 62.1% | 105% | 84.5% | 65.8% | 57.5% | 43.4% | 53.9% | – | 78.9% | 91.6% | 82.4% | 94.1% | 78.7% | 75% | 85.6% | 88.7% | -13.1% (active) | – |
| COc1ccc(-c2cc(-c3cc(OC)c(OC)c(OC)c3)nc(N3CCOCC3)c2C#N)cc1 | 76.1% | 81% | 63.7% | 100% | 68.3% | -22.7% (active) | 76.7% | 89.9% | 56.7% | 63.7% | 78.9% | 78.4% | 85.8% | 98.2% | – | 82.9% | 67.5% | 29.9% | – | – |
| COc1ccc(-c2[nH]c3ccc(OC)cc3c2/C=C(\C#N)S(=O)(=O)c2ccccc2)cc1 | 82.6% | 44.4% | 42.2% | 45.7% | 41.4% | 74.5% | -5.52% (active) | 2.56% (active) | 17.6% | – | 42.2% | 63.3% | -20.8% (active) | 31.9% | 48.6% | -1.23% (active) | 13.4% | 14.3% | 28.1% | – |
| NCCCNc1nc2ccccc2c2c(=O)c3cccc(F)c3sc12 | 94.6% | 43.4% | 16.4% | 54.2% | 8.21% (active) | 1.7% (active) | 29.4% | 9.26% (active) | -14.7% (active) | – | 29% | 66.9% | 26.2% | 58.5% | 32.5% | 18.5% | 52.4% | 30.3% | -16.7% (active) | – |
| CN1CCN(c2ccc(-c3ccc4ncc(C#N)c(Nc5ccc(F)c(Cl)c5)c4c3)cc2)CC1 | 48.3% | 59.9% | 30.4% | – | 18.9% | 33.8% | -7.38% (active) | 13.1% | 35.7% | 4.87% (active) | 47.9% | 57.6% | 46.8% | 27% | 11.4% | 59.8% | 43.3% | 50.5% | – | – |
| Cc1ccc(C(=O)NN2C(=O)CSC2c2cccc([N+](=O)[O-])c2)cn1 (centres undefined) | – | 96.6% | 14.9% | 98.3% | 92.2% | 79.5% | 100% | 90.8% | 105% | 82.7% | – | 94.7% | 95% | 114% | 73.3% | 92.9% | 124% | 95.2% | 109% | 98.7 |
| NCCCNc1nc2ccccc2c2c(=O)c3cc(C(F)(F)F)ccc3sc12 | 89.7% | 51.9% | 31.9% | 51.9% | -10.8% (active) | -67.7% (active) | 23.6% | 5.18% (active) | -20.1% (active) | – | 0.22% (active) | 69.8% | -45% (active) | 84.3% | 34.8% | -72.4% (active) | 12.2% | -15.9% (active) | -14.9% (active) | – |
| FC(F)(F)c1cc(Nc2ccc3c(OCCCN4CCOCC4)cccc3n2)ccc1Cl | 99.6% | 66.9% | 51% | 76.6% | 50.7% | 55.9% | 67.1% | 24.8% | 18.3% | 13.4% | 75.5% | 50.5% | 55.4% | 78.5% | 48.4% | 60.9% | 55% | 56.2% | – | – |
| O=C(CSc1nc2ccccc2[nH]1)Nc1cccc(Cl)c1 | 104% | 93% | 77.6% | 109% | 99.2% | 80.7% | 73.3% | 104% | 117% | 102% | – | 98.7% | 95.7% | 97.9% | – | 102% | 91.9% | – | – | – |
| C[C@H]1[C@H]2[C@H]3CC[C@@H]4[C@@]5(C)CC[C@H](O)C(C)(C)[C@@H]5CC[C@@]4(C)[C@]3(C)CC[C@]23CO[C@]1(C)[C@@H](C(=O)/C=C\c1cccnc1)C3 | – | 62.7% | 58.7% | 31.9% | 41.6% | 55.6% | 72.9% | 30.8% | 25.2% | 9.55% (active) | 35.1% | 121% | 49% | 77.8% | 80.6% | 46.7% | 82% | 78.9% | – | 101 |
| Cc1ccc(/C=C2\Oc3ccc(O)c(O)c3C2=O)cc1 | – | 62.8% | 13.5% | 98% | 29.1% | 34.4% | 70.2% | 15.6% | 29.6% | 51.1% | 44.5% | 68.5% | 43.7% | 63.6% | 38.1% | 11.7% | 62.5% | 45.1% | – | 19.7 |
| COc1ccc(C2CC(c3ccc(Nc4ccnc5cc(Cl)ccc45)cc3)=NN2C=O)cc1 (centres undefined) | – | 64.4% | 43.2% | 91.2% | 48.5% | 59.2% | 101% | 14% | 25.8% | 30.9% | 73.3% | 102% | 62.3% | 96.9% | 67.5% | 52.7% | 68.8% | 51.7% | – | 68.2 |
| CCOC(=O)c1[nH]c(C)c(C(=O)OCc2ccccc2C#N)c1C | – | 95% | 88.3% | 90.9% | 87.4% | 82.1% | 79.3% | 92.4% | 78.8% | – | 70.5% | – | 85.8% | 88.3% | 44.6% | 62.5% | 49.1% | 14.9% | 45.7% | 114 |
| COc1ccc(OC)c(/C=C/C(=O)N/N=C/c2ccc(Cl)cc2)c1 | – | 46.2% | 30.1% | 51% | 48.4% | 41.8% | 12.5% | 13.7% | 26.3% | 21.3% | 21% | 28.4% | 40.2% | -4.93% (active) | 17.9% | – | -1.72% (active) | 3.82% (active) | – | 43.1 |
| COc1ccc(-c2cc(-c3ccc(Cl)cc3)c(C#N)c(=O)n2CCCCCC(=O)Nc2ccccc2N)cc1 | – | 41.9% | 43% | 78.3% | 34.2% | 7.69% (active) | 39.1% | 32.5% | 35.2% | – | 29.8% | 52.2% | 54.7% | 63.6% | 37.6% | 58.3% | 70% | 33.3% | -1.58% (active) | 51.5 |
| Fc1cc(-c2nnc3sc(-c4ccc(Cl)cc4Cl)nn23)c(Cl)cc1Cl | – | 82.8% | 73% | 109% | 73.7% | 86.5% | 109% | -78.6% (active) | 134% | 84% | 82.6% | 96.6% | 26.2% | 77.1% | 86.1% | 99.4% | -14.7% (active) | 89.4% | – | 73.3 |
